Source: PubChem
T cruzi growth-1: inhibitors of T. cruzi proliferation. T. cruzi beta-gal in NIH3T3, GalScreen luminescence, 90 h. inhibition, % at 8.34 µM. AID 624255. 5.9% of 77,000 active;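 active = mean inhibition above about 93%, with at least 55% of replicates each passing it, limit read from the data, passing the limit was not always enough; inconclusive = only one of those two conditions holds; inactive = neither condition holds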
C diff growth: C. difficile growth inhibition; Clostridium difficile clinical isolate growth, OD600, 24 h; active compounds read low; growth activity, negative = inhibition, % at 16 µg/mL (by protocol); AID 1259249; 0.25% of 86,000 active;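 active = mean growth activity at or below -80% and every replicate also at or below -80%; inconclusive = mean at or below -80% but some replicate above -80%; inactive = mean growth activity above -80%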;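 also: 0% = DMSO wells and -100% = levofloxacin 16 µg/mL wells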
Pf Dd2 inh: blocks growth of Plasmodium falciparum Dd2 parasites; P. falciparum Dd2 growth, SYBR Green, 72 h; active compounds read low; activity change, % at 10 µM; 2.3% of 94,000 active; in the data active = activity change below about -80%; inconclusive = no clear call, values can overlap the other calls
T cruzi growth-2: Trypanosoma cruzi proliferation inhibition. shares compounds with T cruzi growth-1. T. cruzi beta-gal in NIH3T3, GalScreen luminescence, 90 h. inhibition, % at 8.35 µM. 72% of 5,600 active;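 active = mean replicate inhibition above about 95% and at least 55% of replicates individually reaching it, limit read from the data; inconclusive = only one of the two criteria is met; inactive = neither criterion is met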
T cruzi growth-3: Trypanosoma cruzi proliferation inhibition. shares compounds with T cruzi growth-1. T. cruzi beta-gal in NIH3T3, GalScreen luminescence, 90 h. inhibition, % at 2.09 µM. 21% of 5,600 active. AID 651740;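 active = mean inhibition above about 95%, with at least 55% of replicates also reaching it, limit read from the data; inconclusive = meets just one of the two conditions; inactive = meets neither condition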;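 also: plate controls were neutral control median for no effect and positive control median for full effect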
3T3 cytotox: NIH/3T3 (mouse) viability loss. shares compounds with T cruzi growth-1. NIH/3T3 viability, CellTiter-Glo ATP luminescence, 90 h. cytotoxicity (signal decrease), % at 8.35 µM. 14% of 5,600 active. AID 651742;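 active = mean signal decrease across replicates above about 35% based on untreated-well scatter, with enough replicates individually passing, limit read from the data; inconclusive = no rule stated though some were filed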;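 also: 0% = median of neutral control wells and 100% = median of positive control wells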
3T3 cytotox 2: cytotoxicity in mouse NIH/3T3 fibroblasts | shares compounds with T cruzi growth-1 | NIH/3T3 viability, CellTiter-Glo ATP luminescence, 90 h | inhibition, % at 24.9 µM | 56% of 5,600 active;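 active = mean loss of cell viability signal at or above a set limit, and enough replicates individually reaching it; inconclusive = meets only the mean limit or only the replicate share; inactive = meets neither condition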;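 also: 0% = median of neutral control wells and 100% = median of positive control wells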
* marks the source's active call; other numbers are inactive results; u = inconclusive; x = no result given. This is a sample that favours compounds with a hit; in the whole collection about 6.7% have one here.

SMILES	T cruzi growth-1	C diff growth	Pf Dd2 inh	T cruzi growth-2	T cruzi growth-3	3T3 cytotox	3T3 cytotox 2
C[C@H]1CN([C@@H](C)CO)S(=O)(=O)c2ccc(C3=CCCCC3)cc2O[C@@H]1CN(C)C(=O)c1ccccc1	94.7	-8.0	-17.2	x	x	x	x
O=C(NCC[C@H]1CC[C@H](NC(=O)c2ccccc2F)[C@H](CO)O1)c1ccc2c(c1)OCO2	-15.0	x	11.1	x	x	x	x
COc1ccc(S(=O)(=O)N(C)C[C@@H]2Oc3cc(Br)ccc3S(=O)(=O)N([C@H](C)CO)C[C@@H]2C)cc1	u	7.4	-36.9	101.3*	39.4	14.7	61.4*
COc1cccc(-c2cnc3c(c2)C(=O)N([C@@H](C)CO)C[C@@H](C)[C@@H](CN(C)Cc2ccc(F)cc2)O3)c1	x	8.3	-12.8	x	x	x	x
C[C@H](CO)N1C[C@H](C)[C@@H](CN(C)Cc2ccc(C(F)(F)F)cc2)Oc2ccc(NC(=O)C3CC3)cc2CC1=O	102.5*	-15.5	-5.4	105.2*	99.4*	3.1	-3.5
C[C@@H]1CN([C@@H](C)CO)C(=O)Cc2cc(NC(=O)NC3CCCCC3)ccc2O[C@H]1CN(C)S(=O)(=O)c1ccc(F)cc1	11.8	0.4	-43.4	x	x	x	x
Cc1noc(C)c1S(=O)(=O)Nc1ccc2c(c1)C(=O)N([C@H](C)CO)C[C@@H](C)[C@H](CN(C)Cc1ccc(C(=O)O)cc1)OCCCC[C@@H](C)O2	43.4	4.7	20.0	x	x	x	x
Cc1noc(C)c1S(=O)(=O)Nc1ccc2c(c1)C(=O)N([C@H](C)CO)C[C@H](C)[C@@H](CN(C)C(=O)Cc1ccccc1)OCCCC[C@H](C)O2	-22.8	4.6	13.9	x	x	x	x
COCC(=O)Nc1ccc2c(c1)C(=O)N(C)C[C@@H](OC)[C@@H](C)CN(Cc1ccncc1)[C@@H](C)CO2	97.8*	x	0.4	60.9	-26.1	5.5	11.4
O=C(C[C@@H]1C=C[C@H](NC(=O)C2CC2)[C@H](CO)O1)NCc1ccccc1Cl	27.8	x	8.5	x	x	x	x
COc1ccc(NC(=O)N2CCCCN3[C@H](CO)[C@@H](c4ccc(-c5ccccc5F)cc4)[C@H]3C2)cc1	48.0	7.6	-29.5	x	x	x	x
CS(=O)(=O)N1CC2(C1)[C@H](c1ccccc1)[C@H](CO)N2CC1CCCC1	x	5.3	-10.6	x	x	x	x
Cc1ccc(-c2cnc3c(c2)C(=O)N([C@@H](C)CO)C[C@@H](C)[C@H](CN(C)CC2CCCCC2)O3)cc1	110.0*	0.8	-66.4	95.4*	39.6	9.4	104.4*
O=C(C[C@@H]1C[C@H]2c3cc(NC(=O)Cc4ccncc4)ccc3O[C@H]2[C@@H](CO)O1)NCc1cccnc1	6.6	1.0	8.0	x	x	x	x
C[C@H]1CCCCO[C@@H](CN(C)C(=O)Nc2ccc3c(c2)OCO3)[C@@H](C)CN([C@@H](C)CO)C(=O)c2cc(NC(=O)Nc3ccccc3)ccc2O1	117.2*	-8.9	-3.2	111.0*	6.1	-14.5	-2.5
CCS(=O)(=O)N1CCCCN2[C@H](CO)[C@@H](c3ccc(C#Cc4ccccc4OC)cc3)[C@H]2C1	121.7*	-1.6	-8.2	100.5*	50.6	45.4*	85.3*
C[C@H](CO)N1C[C@H](C)[C@H](CN(C)C(=O)c2ccccc2)OCCCC[C@H](C)Oc2ccc(NC(=O)CCCCCC(=O)Nc3ccccc3N)cc2C1=O	100.5*	-1.0	-29.2	108.0*	u	-7.3	-39.2
O=C(C[C@@H]1C[C@@H]2c3cc(NC(=O)CC4CC4)ccc3O[C@@H]2[C@@H](CO)O1)NCc1cccnc1	99.9*	0.7	18.1	112.9*	-27.1	-6.9	-10.5
CN1c2ccc(Br)cc2[C@@H]2[C@@H](CCN2S(=O)(=O)c2ccccc2F)[C@H]1CO	58.3	-3.7	4.2	x	x	x	x
CO[C@@H]1CN(C)C(=O)c2cc(NS(=O)(=O)c3cccc(F)c3)ccc2OC[C@@H](C)N(Cc2cc(F)ccc2F)C[C@@H]1C	99.9*	11.7	-24.9	114.8*	43.1	2.1	93.3*
O=S(=O)(c1cccs1)N1CCCCN2[C@H](CO)[C@@H](c3ccc(Br)cc3)[C@H]2C1	92.2	-0.5	-10.6	x	x	x	x
C[C@@H]1CCCCO[C@H](CN(C)Cc2ccc(C(F)(F)F)cc2)[C@@H](C)CN([C@H](C)CO)C(=O)c2cc(NC(=O)C3CCCCC3)ccc2O1	70.2	3.0	-27.8	x	x	x	x
CO[C@@H](CN(C)C(=O)Nc1ccc(C(F)(F)F)cc1)[C@H](C)CN(Cc1ccccc1Cl)[C@H](C)CO	58.0	x	-36.2	x	x	x	x
CC(=O)NC[C@H]1[C@H](c2ccc(C3=CCCC3)cc2)[C@H](CO)N1C(=O)NC(C)C	-20.6	-5.5	-4.4	x	x	x	x
Cc1noc(C)c1NC(=O)Nc1ccc2c(c1)CC(=O)N([C@H](C)CO)C[C@@H](C)[C@H](CN(C)C(=O)Nc1ccc(C(F)(F)F)cc1)O2	35.9	-2.3	9.5	x	x	x	x
SMILES	T cruzi growth-1	C diff growth	Pf Dd2 inh	T cruzi growth-2	T cruzi growth-3	3T3 cytotox	3T3 cytotox 2
C[C@@H]1CCCCO[C@H](CN(C)C(=O)Nc2ccc(C(F)(F)F)cc2)[C@H](C)CN([C@H](C)CO)C(=O)c2cc(NC(=O)Cc3ccccc3)ccc2O1	u	5.8	-85.7*	109.5*	106.6*	14.1	56.2*
C[C@H](CO)N1C[C@H](C)[C@@H](CN(C)S(=O)(=O)c2cn(C)cn2)Oc2ccc(NS(=O)(=O)c3ccc(Cl)cc3)cc2CC1=O	-4.0	0.5	-16.3	x	x	x	x
CO[C@H]1CN(C)C(=O)c2cc(NC(=O)c3nc4ccccc4s3)ccc2OC[C@H](C)N(Cc2ccncc2)C[C@@H]1C	100.1*	-8.7	x	98.0*	67.5	12.8	41.6*
C[C@@H]1CN([C@@H](C)CO)C(=O)c2cc(NC(=O)Cc3cn(C)c4ccccc34)ccc2O[C@@H]1CN(C)Cc1ccncc1	30.3	-8.6	-14.2	x	x	x	x
C[C@@H]1CN([C@@H](C)CO)C(=O)c2cc(-c3ccc(F)cc3)cnc2O[C@H]1CN(C)C(=O)NC1CCCC1	-57.1	8.5	-32.9	x	x	x	x
Cc1cc(C(=O)Nc2ccc3c(c2)C(=O)N(C)[C@@H]2CC[C@@H](CC(=O)N[C@H](C)c4ccccc4)O[C@H]2CO3)no1	20.3	0.1	-18.3	x	x	x	x
C[C@H](NC(=O)[C@H]1[C@H](CO)[C@H]2Cn3c(ccc(-c4ccccc4F)c3=O)[C@@H]1N2C)c1ccccc1	54.9	5.4	x	x	x	x	x
COc1ccccc1C#Cc1ccc2c(c1)[C@H]1[C@H](CCN1S(=O)(=O)c1ccc(C)cc1)[C@@H](CO)N2	x	27.8	-45.6	x	x	x	x
CC(=O)N1CC[C@@H]2[C@H](CO)Nc3ccc(-c4cccc(F)c4)cc3[C@@H]21	66.1	-6.3	24.5	x	x	x	x
CCCC#Cc1ccc2c(c1)O[C@@H](CN(C)Cc1ccccn1)[C@H](C)CN([C@H](C)CO)S2(=O)=O	u	0.7	x	96.9*	28.1	68.7*	105.3*
COc1ccc(NC(=O)Nc2ccc3c(c2)C(=O)N([C@H](C)CO)C[C@@H](C)[C@H](CN(C)Cc2ccc(Oc4ccccc4)cc2)O3)cc1	1.4	0.2	22.5	x	x	x	x
CC(C)C#Cc1ccc2c(c1)O[C@H](CN(C)C(=O)C1CCC1)[C@@H](C)CN([C@@H](C)CO)S2(=O)=O	103.5*	x	-18.4	111.3*	33.4	2.3	51.3*
